Sampled rows, rich in hits. Any-hit rate of the full collection: about 0.92%.
CIT2-GFP yeast = alters CIT2-GFP fluorescence in TOR pathway yeast screen | S. cerevisiae CIT2-GFP strain, flow cytometry, 3 h; 100 means same as DMSO wells | GFP response vs DMSO, % at 10 µM | 0.065% of 320,000 active;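 active = GFP response relative to DMSO above a set limit, near the screen mean plus 3 SD, cut at about 150% in these data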;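 note: ratio of well median GFP fluorescence to mean of DMSO wells on the plate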
RPL19A TOR yeast = alters RPL19A-GFP fluorescence in TOR pathway yeast screen; S. cerevisiae RPL19A-GFP strain, flow cytometry, 3 h; stronger effect = lower value; percent response vs DMSO, % at 10 µM; 0.3% of 330,000 active; AID 2025;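 active = percent response vs DMSO below 50%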;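 note: median channel GFP fluorescence of the barcoded RPL19A-GFP strain; ratio of sample median GFP to plate DMSO average so 100% = DMSO; lower means less RPL19A-GFP as with rapamycin TOR inhibition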
AGP1 TOR yeast = alters AGP1-GFP fluorescence in TOR pathway yeast screen; S. cerevisiae AGP1-GFP multiplex flow cytometry, 3 h; GFP as percent of DMSO wells; 0.02% of 320,000 active; AID 2066; GFP response vs DMSO, % at 10 µM;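 active = GFP response relative to DMSO above a set limit, near screen average plus 3 SD, cut at about 150% in these data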;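 note: median GFP channel fluorescence of the gated AGP1 strain per well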
LAP4 TOR yeast = modulators of TOR pathway LAP4-GFP in S. cerevisiae; AID 2023; 0.34% of 320,000 active; S. cerevisiae LAP4-GFP multiplex, flow cytometry GFP, 3 h; median GFP as percent of DMSO wells; GFP response vs DMSO, % at 10 µM;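 active = GFP response vs DMSO above a set limit, about the screen mean plus 3 SD, cut at about 150% in these data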
MEP2-GFP yeast = yeast TOR pathway MEP2-GFP modulation | GFP response vs DMSO, % at 10 µM | S. cerevisiae MEP2-GFP strain, flow cytometry GFP, 3 h; 100% = DMSO control level | AID 2016 | 0.51% of 330,000 active;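 active = GFP response versus DMSO above a set limit, roughly screen mean plus 3 SD, cut at about 180% in these data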;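 note: median GFP fluorescence of the barcode-gated MEP2-GFP cells per well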
LAP4-GFP pick2 = reconfirmed LAP4-GFP TOR pathway modulator in yeast. shares compounds with LAP4 TOR yeast. GFP response vs DMSO, % at 10 µM. 20% of 590 active. S. cerevisiae LAP4-GFP strain, flow cytometry GFP, 3 h;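 active = GFP signal as percent of the solvent control above about 150%, meaning raised reporter expression, limit read from the data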;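 note: ratio of well median GFP fluorescence to plate DMSO mean so 100% = DMSO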
MEP2-GFP pick2 = yeast MEP2-GFP modulation, second cherry pick; 10% of 590 active; S. cerevisiae MEP2-GFP strain, flow cytometry GFP, 3 h; shares compounds with LAP4 TOR yeast; AID 2622; GFP response vs DMSO, % at 10 µM;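 active = GFP signal above 150% of the solvent control wells, that is a rise of more than half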;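 note: median channel GFP fluorescence of all gated yeast cells per well; ratio of median GFP to plate DMSO average so 100% = DMSO level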
RPL19A-GFP pick2 = yeast RPL19A-GFP TOR reporter modulation, second cherry pick. shares compounds with LAP4 TOR yeast. GFP response vs DMSO, % at 10 µM. 3% of 590 active. S. cerevisiae RPL19A-GFP strain, flow cytometry GFP, 3 h; stronger effect = lower value; 100% means same as DMSO wells;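 active = under 65% GFP response relative to DMSO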;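 note: median GFP channel fluorescence per well over the all cells gate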
CIT2-GFP pick2 = yeast CIT2-GFP TOR reporter modulation, second cherry pick | GFP response vs DMSO, % at 10 µM | 8% of 590 active | S. cerevisiae CIT2-GFP strain, flow cytometry GFP, 3 h; DMSO control wells read 100% | shares compounds with LAP4 TOR yeast;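 active = GFP response vs DMSO above about 150%, limit read from the data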;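 note: median green fluorescence per well over all gated yeast cells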
AGP1-GFP pick2 = second confirmation of modulators of TOR reporter AGP1-GFP in yeast; shares compounds with LAP4 TOR yeast; S. cerevisiae AGP1-GFP strain, flow cytometry GFP, 3 h; percent response vs DMSO, % at 10 µM; 590 tested, under 10 active;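 active = over 150 percent of DMSO response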;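 note: median GFP channel fluorescence over all cells without mother daughter split; sample median GFP divided by mean DMSO control so 100% equals DMSO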
Yeast autofluor = counter-screen for compound autofluorescence in yeast s288c cells | 610 tested, under 10 active | shares compounds with LAP4 TOR yeast | fluorescence change (kMESF span) at 33 µM | AID 2757 | S. cerevisiae s288c, 520 nm autofluorescence, flow cytometry, 3 h; stronger effect = higher value; zero means same as solvent-only cells;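 active = fluorescence span over the dose series, or activity score, above about 33, limit read from the data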
s288c autofl DR = yeast s288c autofluorescence artifact in dose response. fluorescence change (span) at 33 µM. S. cerevisiae s288c parental, compound autofluorescence, flow cytometry, 3 h. shares compounds with LAP4 TOR yeast. 110 tested, under 10 active;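 active = fluorescence change span, or the activity score built from it, above 25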
TORC1 bypass gr = wildtype yeast growth loss with TORC1 bypass cells unaffected; shares compounds with LAP4 TOR yeast; S. cerevisiae BY4741 spot growth rating, 48-72 h; stronger effect = lower value; growth rating (0-3) at 30 µM; 120 tested, under 10 active;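 active = growth rating at most 1 for wild type yeast while the TORC1 bypass strain still grows fully, rated 3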
* hit, by the source's call; . = not tested or not shown.

SMILES	CIT2-GFP yeast	RPL19A TOR yeast	AGP1 TOR yeast	LAP4 TOR yeast	MEP2-GFP yeast	LAP4-GFP pick2	MEP2-GFP pick2	RPL19A-GFP pick2	CIT2-GFP pick2	AGP1-GFP pick2	others
C[C@H](NC(=O)c1nc[nH]c1C(=O)NC1CCN(C(=O)OC(C)(C)C)CC1)C(=O)OCc1ccccc1	100	103	89	107	90	.	.	.	.	.
O=C(CN1CCN(C(=O)CNC(=O)c2ccc3c(c2)OCO3)CC1)Nc1cccc(F)c1	102	99	105	104	103	.	.	.	.	.
O=C(NC(=S)NNC(=O)c1ccc(Cl)cc1Cl)c1cccnc1	100	104	96	110	184*	.	.	.	.	.	Yeast autofluor=0.91
O=C(Oc1c(Cl)cc(Cl)c2cccnc12)c1ccco1	71	95	85	230*	108	.	.	.	.	.	Yeast autofluor=1.3;s288c autofl DR=0.26;TORC1 bypass gr=0
CC1CCC(NC(=O)Cn2cnc3sccc3c2=O)CC1 (stereo unspecified)	103	102	100	100	101	.	.	.	.	.
COc1ccc([C@]2(C(C)C)ON(c3ccccc3C(F)(F)F)C2=O)cc1	92	96	94	107	95	114	106	101	114	108	Yeast autofluor=-0.1
CN1CCN(C(=O)c2cc(COc3c(F)cccc3F)on2)CC1c1ccccc1 (stereo unspecified)	87	96	119	158*	101	141	163*	109	115	110	Yeast autofluor=1.7;s288c autofl DR=0.87;TORC1 bypass gr=0
O=C(c1ccc(O)cc1)c1ccc(O)cc1O	98	102	102	114	99	.	.	.	.	.
Cc1noc(C)c1NC(=O)N(C)C[C@H]1Oc2c(NC(=O)C3CC3)cccc2C(=O)N([C@H](C)CO)C[C@@H]1C	91	99	92	97	98	.	.	.	.	.
O=C(NC1=NCCS1)c1cccc(F)c1	100	100	96	102	101	.	.	.	.	.
COc1ccc(C(c2c(C)[nH]n(C(N)=S)c2=O)C(C#N)C#N)cc1 (stereo unspecified)	77	98	76	335*	98	.	.	.	.	.	Yeast autofluor=0.41
CC1=CN2C(=N)/C(=C/c3ccco3)C(=O)N=C2S1	104	104	89	99	103	.	.	.	.	.
CN(Cc1ccccc1C#N)S(=O)(=O)c1cccs1	103	110	101	99	106	.	.	.	.	.
O=C1CCCN1C(=O)CSc1nnnn1-c1cccc(F)c1	103	96	104	106	100	.	.	.	.	.
Cc1ccc(-c2nc(N)c3c(-c4ccc(C)cc4)nn(C(C)(C)C)c3n2)cc1	95	101	96	98	100	112	121	106	132	99	Yeast autofluor=0.1
C/C(=N\NC(=O)c1cc2ccccc2cc1O)c1ccccn1	97	97	101	216*	119	.	.	.	.	.	Yeast autofluor=1.6
Cc1ccc(C2=NN(S(C)(=O)=O)C(c3cccs3)C2)cc1 (stereo unspecified)	95	105	112	111	105	.	.	.	.	.
O=C(O)c1cccc(N=C2NC(=O)C(CO)(CO)S2)c1	103	106	98	93	106	.	.	.	.	.
CCOc1ccc(-c2c(C(=O)N/N=C/c3cccnc3)nnn2-c2nonc2N)cc1	98	94	91	88	99	.	.	.	.	.
COc1ccc(C2=CC(=O)N(Nc3ccccc3)C2=O)cc1	70	77	100	232*	92	.	.	.	.	.	Yeast autofluor=1.6
O=c1c2cc(Cl)ccc2nc(-c2ccccc2Cl)n1O	75	60	76	113	95	105	98	100	88	104
O=C(COC(=O)CCNS(=O)(=O)c1ccccc1)NC1CC1	111	106	104	107	106	.	.	.	.	.
O=S(=O)(c1ccccc1)N1N=C(c2cccs2)CC1c1cccc(O)c1 (stereo unspecified)	157*	108	108	99	128	99	96	99	107	101
Nc1nc(NCc2ccco2)nc(Nc2cccc(F)c2)c1[N+](=O)[O-]	89	94	96	92	91	.	.	.	.	.	s288c autofl DR=0.05;TORC1 bypass gr=3
O=C1C=CC(=O)N1c1cccc(-c2ccccc2)c1	61	65	77	206*	98	.	.	.	.	.	Yeast autofluor=1.8
SMILES	CIT2-GFP yeast	RPL19A TOR yeast	AGP1 TOR yeast	LAP4 TOR yeast	MEP2-GFP yeast	LAP4-GFP pick2	MEP2-GFP pick2	RPL19A-GFP pick2	CIT2-GFP pick2	AGP1-GFP pick2	others
CCNC(=S)NNC(=O)Cn1c(=O)c2c(ncn2CCOC)n(Cc2ccccc2)c1=O	81	85	97	179*	221*	99	108	101	102	100
Nc1nc(NCCc2ccccc2)nc(Nc2cccc(F)c2)c1[N+](=O)[O-]	.	.	.	.	.	.	.	.	.	.	s288c autofl DR=0.1;TORC1 bypass gr=3
CCN1/C(=C/C=C/c2sc3ccccc3[n+]2CC)Sc2ccccc21	72	87	93	160*	103	200*	117	76	127	105	Yeast autofluor=0.6
COc1cccc(/C=C2\C(=O)N(c3cccc(C)c3)C(=O)c3ccccc32)c1	74	96	94	154*	96	.	.	.	.	.	Yeast autofluor=0
Cc1c(C(=O)N2CCN(CC(=O)Nc3ccccc3Cl)CC2)oc2ccc(Br)cc12	90	94	93	112	96	.	.	.	.	.
CC(=O)Oc1oc(-c2ccccc2)nc1/C=N/c1ccccn1	86	93	80	140	89	.	.	.	.	.
CC(C)CC(=O)NC(=S)Nc1nc(-c2ccccc2)cs1	79	62	25	97	138	98	96	100	106	98	Yeast autofluor=0
O=C1C2CC=CCC2C(=O)N1Cc1ccccc1 (stereo unspecified)	92	97	96	101	97	.	.	.	.	.
